Assay results as given in PubChem BioAssay (NCATS).
Several values for one entry are separate records, joined by “and”; a condition that tells them apart may be missing. Identical values can stand only once. Records with an inconclusive call do not appear. Entries that show only a call come without a potency. Activity calls are given as the source filed them. The call rests on the fitted dose curve; in most records, active means well fitted inhibition curve with a large enough effect; inconclusive means small, poorly fitted or top-dose-only effect; inactive means flat fitted curve, though single readings scatter.

Tested on: HACAT
Test: qHTS assay to identify novel small-molecules to repurpose for Merkel cell carcinoma treatment (AID 1296009); further: nearly all actives have a fitted effect of over 60% in size
Conditions: MCC and control cell lines, CellTiter-Glo viability, 72 h; at 44.8 µM (top of the series) unless noted
Method in brief: (§1)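 Cells exposed to NPC (8-point) and MIPE (11-point) compound dilutions for 72 hr at 37 degree celsius; viability read by CellTiter-Glo luminescence, normalized to no-cell and DMSO in-plate controls.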
Potency means the concentration at half of the fitted maximal effect.

| SMILES | outcome |
| --- | --- |
| CC(C)c1ccc2oc3nc(N)c(C(=O)O)cc3c(=O)c2c1 | inactive |
| c1cnc2cc3c(cc2n1)C1CNCC3C1 | inactive |
| Nc1nc(OCc2ccccc2)c2[nH]cnc2n1 | inactive |
| C[C@@H](N)C1CCC(C(=O)Nc2ccncc2)CC1 (some centres undefined) | inactive |
| CCN(CC)CCOc1ccc(Cc2ccccc2)cc1 | inactive |
| O=C(NCCO[N+](=O)[O-])c1cccnc1 | inactive |
| Cc1ccc(C(=O)c2cc(O)c(O)c([N+](=O)[O-])c2)cc1 | inactive |
| CC1(C)NC(=O)N(c2ccc([N+](=O)[O-])c(C(F)(F)F)c2)C1=O | inactive |
| Cc1cc(=O)c2c(O)c3c(O)cc(=O)c4c3c3c(cc(O)c1c23)C(C)(C)C=4O | inactive |
| CNC[C@@H](O)[C@@H](O)[C@H](O)[C@H](O)CO | inactive |
| c1ccc2[nH]c(-c3cscn3)nc2c1 | inactive |
| Nc1ccc(S(N)(=O)=O)cc1 | inactive |
| CCOC(=O)c1c(C)n(C)c2ccc(O)cc12 | inactive |
| Nc1ncn([C@H]2C[C@H](O)[C@@H](CO)O2)c(=O)n1 | inactive |
| Cc1c(OCC(F)(F)F)ccnc1CS(=O)c1nc2ccccc2[nH]1 (centres undefined) | inactive |
| CC(C)[C@H](N)C(=O)OCCOCn1cnc2c(=O)[nH]c(N)nc21 | inactive |

| SMILES | outcome |
| --- | --- |
| O=C(O)c1cccnc1Nc1cccc(C(F)(F)F)c1 | inactive |
| NC(=O)Cc1cccc(C(=O)c2ccccc2)c1N | inactive |
| Cc1ccc(NC(=O)c2ccc(CN3CCN(C)CC3)cc2)cc1Nc1nccc(-c2cccnc2)n1 | inactive |
| N[C@@H](Cc1cc(I)c(Oc2cc(I)c(O)c(I)c2)c(I)c1)C(=O)O | inactive |
| Cc1nccn1CC1CCc2c(c3ccccc3n2C)C1=O (centres undefined) | inactive |
| CN1CCC(=C2c3ccccc3CCc3sccc32)CC1 | inactive |
| CCC(C)(Oc1ccc(C2(c3ccc(OC(C)(CC)C(=O)O)cc3)CCCCC2)cc1)C(=O)O (centres undefined) | inactive |
| Cc1ccc(Nc2nccc(N(C)c3ccc4c(C)n(C)nc4c3)n2)cc1S(N)(=O)=O | inactive |
| CC(S)C(=O)NCC(=O)O (centres undefined) | inactive |
| C[C@H](Cn1cnc2c(N)ncnc21)OCP(=O)(O)O | inactive |
| COCCCOc1ccnc(CS(=O)c2nc3ccccc3[nH]2)c1C (centres undefined) | inactive; activator |
| CCOc1cc(CC(=O)N[C@@H](CC(C)C)c2ccccc2N2CCCCC2)ccc1C(=O)O | inactive |
| CCCCc1ccc2nc(NC(=O)OC)[nH]c2c1 | inactive |
| CC1Cc2ccccc2N1NC(=O)c1ccc(Cl)c(S(N)(=O)=O)c1 (centres undefined) | inactive |
| COc1cc2c(cc1OC)C1CC(=O)C(CC(C)C)CN1CC2 (centres undefined) | inactive |

Tested on: HEK293T
Test: as above
Conditions: MCC and control cell lines, CellTiter-Glo viability, 72 h; at 44.8 µM (top of the series) unless noted
Method in brief: as §1

| SMILES | outcome |
| --- | --- |
| Nc1nc(OCc2ccccc2)c2[nH]cnc2n1 | inactive |
| C[C@@H](N)C1CCC(C(=O)Nc2ccncc2)CC1 (some centres undefined) | inactive |
| O=C(NCCO[N+](=O)[O-])c1cccnc1 | inactive |
| Cc1ccc(C(=O)c2cc(O)c(O)c([N+](=O)[O-])c2)cc1 | inactive |
| CNC[C@@H](O)[C@@H](O)[C@H](O)[C@H](O)CO | inactive |
| CC(C)[C@H](N)C(=O)OCCOCn1cnc2c(=O)[nH]c(N)nc21 | inactive |
| Cc1cc(=O)oc2cc(O)ccc12 | inactive |
| C[C@H](Cn1cnc2c(N)ncnc21)OCP(=O)(O)O | inactive |
| CCOc1cc(CC(=O)N[C@@H](CC(C)C)c2ccccc2N2CCCCC2)ccc1C(=O)O | inactive |
| CNC[C@H](O)c1ccc(O)c(O)c1 | inactive [at 17.4 µM] |
| COc1cc2c(cc1OC)C1CC(=O)C(CC(C)C)CN1CC2 (centres undefined) | inactive |

Tested on: MCC-13
Test: as above
Conditions: MCC and control cell lines, CellTiter-Glo viability, 72 h; series mostly up to 46 µM
Method in brief: as §1

| SMILES | Potency |
| --- | --- |
| CC(C)c1ccc2oc3nc(N)c(C(=O)O)cc3c(=O)c2c1 | inactive |
| c1cnc2cc3c(cc2n1)C1CNCC3C1 | inactive |
| Nc1nc(OCc2ccccc2)c2[nH]cnc2n1 | inactive |
| C[C@@H](N)C1CCC(C(=O)Nc2ccncc2)CC1 (some centres undefined) | inactive |
| CCN(CC)CCOc1ccc(Cc2ccccc2)cc1 | inactive |
| O=C(NCCO[N+](=O)[O-])c1cccnc1 | inactive |
| Oc1ccc(OCc2ccccc2)cc1 | inactive |
| Cc1nc(Nc2ncc(C(=O)Nc3c(C)cccc3Cl)s2)cc(N2CCN(CCO)CC2)n1 | 168 nM (active) |
| Cc1ccc(C(=O)c2cc(O)c(O)c([N+](=O)[O-])c2)cc1 | inactive |
| CC1(C)NC(=O)N(c2ccc([N+](=O)[O-])c(C(F)(F)F)c2)C1=O | inactive |
| Cc1cc(=O)c2c(O)c3c(O)cc(=O)c4c3c3c(cc(O)c1c23)C(C)(C)C=4O | inactive |
| CNC[C@@H](O)[C@@H](O)[C@H](O)[C@H](O)CO | inactive |
| c1ccc2[nH]c(-c3cscn3)nc2c1 | inactive |
| Nc1ccc(S(N)(=O)=O)cc1 | inactive |
| CCOC(=O)c1c(C)n(C)c2ccc(O)cc12 | inactive |
| Nc1ncn([C@H]2C[C@H](O)[C@@H](CO)O2)c(=O)n1 | inactive |
| OC(CN1CCN(c2cccc(Cl)c2)CC1)C(c1ccccc1)c1ccccc1 (centres undefined) | inactive |
| Cc1c(OCC(F)(F)F)ccnc1CS(=O)c1nc2ccccc2[nH]1 (centres undefined) | inactive |
| CC(C)[C@H](N)C(=O)OCCOCn1cnc2c(=O)[nH]c(N)nc21 | inactive |

| SMILES | Potency |
| --- | --- |
| O=C(O)c1cccnc1Nc1cccc(C(F)(F)F)c1 | inactive |
| NC(=O)Cc1cccc(C(=O)c2ccccc2)c1N | inactive |
| Cc1ccc(NC(=O)c2ccc(CN3CCN(C)CC3)cc2)cc1Nc1nccc(-c2cccnc2)n1 | inactive |
| Cc1cc(=O)oc2cc(O)ccc12 | inactive |
| COc1ccccc1N1CCN(CCN(C(=O)C2CCCCC2)c2ccccn2)CC1 | inactive |
| N[C@@H](Cc1cc(I)c(Oc2cc(I)c(O)c(I)c2)c(I)c1)C(=O)O | inactive |
| Cc1nccn1CC1CCc2c(c3ccccc3n2C)C1=O (centres undefined) | inactive |
| CN1CCC(=C2c3ccccc3CCc3sccc32)CC1 | inactive |
| CCC(C)(Oc1ccc(C2(c3ccc(OC(C)(CC)C(=O)O)cc3)CCCCC2)cc1)C(=O)O (centres undefined) | inactive |
| Cc1ccc(Nc2nccc(N(C)c3ccc4c(C)n(C)nc4c3)n2)cc1S(N)(=O)=O | inactive |
| CC(S)C(=O)NCC(=O)O (centres undefined) | inactive |
| C[C@H](Cn1cnc2c(N)ncnc21)OCP(=O)(O)O | inactive |
| COCCCOc1ccnc(CS(=O)c2nc3ccccc3[nH]2)c1C (centres undefined) | inactive |
| CCOc1cc(CC(=O)N[C@@H](CC(C)C)c2ccccc2N2CCCCC2)ccc1C(=O)O | inactive |
| CCCCc1ccc2nc(NC(=O)OC)[nH]c2c1 | 296 nM (active) and 53.1 nM (active) |
| CNC[C@H](O)c1ccc(O)c(O)c1 | inactive |
| CC1Cc2ccccc2N1NC(=O)c1ccc(Cl)c(S(N)(=O)=O)c1 (centres undefined) | inactive |
| COc1cc2c(cc1OC)C1CC(=O)C(CC(C)C)CN1CC2 (centres undefined) | inactive |
